Consider 7 molecules from PubChem BioAssay (Tox21).

Values without a mark were called inactive. Results filed as inconclusive are left out. Calls of active or inactive are those of the source. Unless noted, the call rests on the fitted dose curve; in most records, active means well fitted curve in the direction sought with a large enough effect in the repeat runs; inconclusive means weak or mixed curves; inactive means no such curve, though single readings can be large; an effect the other way counts as inactive or inconclusive.

Test [1] in a line: qHTS assay to identify small molecule antagonists of the estrogen receptor beta (ER-beta) signaling pathway - cell viability counter screen (AID 1259382).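 Further: HEK293T cells carrying ER-beta-UAS-bla reporter stimulated with estradiol; series mostly up to about 92 µM; nearly all actives have a fitted effect of over 55% in size.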 The gist of the method: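 ER-beta-UAS-bla HEK293T cells in 2% charcoal-stripped FBS medium, treated with compound plus 1 nM 17-beta-estradiol for 16 h at 37C. Viability read by CellTiter-Glo luminescence after 30 min at room temperature in the same wells.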
A general note: Quantitative high-throughput screening tests each substance at several concentrations.

The target in test [2] is Estrogen receptor (Homo sapiens) (UniProt P03372). Briefly: qHTS assay to identify small molecule agonists of the estrogen receptor alpha (ER-alpha) signaling pathway in the presence of an antagonist (AID 1259383; calls by dose curve; further: nearly all actives have a fitted effect of over 15% in size; further: potency means the concentration at half of the fitted maximal effect; on activation: top concentration of the series differs between compounds). The gist of the method:
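VM7Luc4E2 cells express endogenous full-length ER-alpha with an ERE-luciferase reporter and were hormone-deprived for 5 days. Compounds at 15 concentrations were added with 10.0nM ICI-182,780 for 22hr at 37C. Luminescence was read with ONE-Glo.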

Test [3] in a line: qHTS assay to identify small molecule agonists or antagonists of the thyroid stimulating hormone receptor (TSHR) signaling pathway - wild type cell line counter screen (AID 1259384; calls by dose curve). In a few lines:
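Counter screen in untransfected Hek293: compounds (15-point titration, triplicate) plus phosphodiesterase inhibitor Ro20-1724 added after 18 h plating; 30 min RT. Intracellular cAMP via competitive d2/cryptate immunoassay, 1 h incubation.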

Test [4] has as its target Thyrotropin receptor (Homo sapiens) (UniProt P16473). Briefly: qHTS assay to identify small molecule antagonists of the thyroid stimulating hormone receptor (TSHR) signaling pathway (AID 1259385; calls by dose curve; further: nearly all actives have a fitted effect of over 20% in size; further: potency means the concentration at half of the fitted maximal effect). In a few lines:
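Antagonist mode: compound-treated TSHR-expressing HEK293 cells were stimulated with 1.5 ng/mL TSH (final) in presence of Ro20-1724 for 30 min at RT. HTRF cAMP detection after 1 h; each compound tested at 15 concentrations, triplicate.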

A short description of test [5]: qHTS assay to identify small molecule agonists of the estrogen receptor alpha (ER-alpha) signaling pathway in the presence of an antagonist - cell viability counter screen (AID 1259386).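 Further: series mostly up to about 92 µM; cells exposed to compounds for 22 h at 37 °C before the viability read; nearly all actives have a fitted effect of over 30% in size.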 The gist of the method:
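Cell viability in VM7Luc4E2 cells (endogenous full-length ER-alpha) measured by CellTiter-Fluor fluorescence in the same wells as the luciferase screen. Cells pre-cultured 5 days in charcoal-stripped serum, then treated 22 h with compounds at 15 concentrations plus 10.0nM ICI-182,780.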

The target in test [6] is Progesterone receptor (Homo sapiens) (UniProt P06401). Briefly: qHTS assay to identify small molecule agonists of the progesterone receptor (PR) signaling pathway (AID 1346784; calls by dose curve; further: nearly all actives have a fitted effect of over 30% in size). In a few lines:
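Compounds were tested for PR agonism in HEK 293T cells bearing a beta-lactamase gene under UAS control. Treatment lasted 16 hr at 37C; signal came from fluorescence of a FRET substrate.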

For test [7] the target is unchanged. Briefly: qHTS assay to identify small molecule antagonists of the progesterone receptor (PR) signaling pathway (AID 1346795; active means well fitted inhibition curve with a large enough effect in the signal ratio in the repeat runs, not every such curve was filed as active; the % refers to the signal ratio). In a few lines:
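In HEK293T cells bearing the PR-UAS-bla reporter, compound effects on promegestone-driven (1 nM) beta-lactamase expression are assessed after 16 hr using a fluorescent FRET substrate incubated 2 hr at room temperature.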

Test [8] can be described thus: qHTS assay to identify small molecule antagonists of the progesterone receptor (PR) signaling pathway - cell viability counter screen (AID 1346798). Further: series mostly up to about 92 µM; nearly all actives have a fitted effect of over 50% in size. In a few lines:
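Following a 4 hr attachment, PR-UAS-bla HEK293T cells in charcoal-stripped FBS medium were exposed to compounds with R5020 for 16 hr; CellTiter-Glo was added and luminescence read after 30 min at room temperature.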

Test [9] in a line: qHTS assay to identify small molecule agonists of the progesterone receptor (PR) signaling pathway - cell viability counter screen (AID 1346799; calls by dose curve; further: nearly all actives have a fitted effect of over 45% in size). In a few lines:
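Here, 3,000 PR-UAS-bla HEK293T cells per well were treated with compounds for 16 hr after a 6 hr preincubation at 37C and 5% CO2; cell viability is the CellTiter-Glo luminescence signal.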

A short description of test [10]: qHTS assay to identify small molecule antagonists of the TGF-beta/Smad signaling pathway - cell viability counter screen (AID 1346824). Further: nearly all actives have a fitted effect of over 50% in size. In a few lines: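 Cytotoxicity counter-screen run in the same wells as the beta-lactamase Smad reporter read: CellTiter-Glo luminescence after 30 min at room temperature. HEK 293T SBE-bla cells had 5 hr compound exposure at 37 C with TGF-beta1 (0.25 ng/mL stock).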

Test [11] in a line: qHTS assay to identify small molecule agonists of the TGF-beta/Smad signaling pathway - cell viability counter screen (AID 1346829). Further: top concentration of the series differs between compounds; nearly all actives have a fitted effect of over 45% in size. In a few lines:
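HEK 293T SBE-bla line, 5 hr compound exposure at 37 C, multiplexed CellTiter-Glo viability read by luminescence.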

A short description of test [12]: qHTS assay to identify small molecule agonists of the TGF-beta/Smad signaling pathway (AID 1346859; active means well fitted activation curve with a large enough effect in the signal ratio in the repeat runs, not every such curve was filed as active; the % refers to the signal ratio; further: series mostly up to about 77 µM). The gist of the method:
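Each well held 4,000 SBE-bla HEK 293T cells incubated overnight before compound addition; 5 hr later the cleavable FRET substrate went on for 2 hr at room temperature, and fluorescence was read at two emissions.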

The target of test [13] is Thyrotropin-releasing hormone receptor (Homo sapiens) (UniProt P34981). Briefly: qHTS assay to identify small molecule agonists of the thyrotropin-releasing hormone receptor (TRHR) signaling pathway (AID 1346891; calls by dose curve; further: series mostly up to about 58 µM). In a few lines: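 Screening of agonists relied on calcium signalling in HEK293 cells expressing human TRHR: dye loading 2 h at 37 °C preceded compound addition and a 3-min fluorescence time course.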

A short description of test [14]: Human pregnane X receptor (PXR) small molecule agonists, qHTS cell viability counter screen (AID 1346977). Further: nearly all actives have a fitted effect of over 50% in size. The gist of the method: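 Tox21 qHTS format; PXR-Luc HepG2, 2,000/well, charcoal-stripped FBS 5%. Cpd exposure 24hr. Read: CellTiter-Fluor fluorescence, multiplexed with luciferase.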
Test [15] can be described thus: Caspase-3/7 induction in HepG2 cells by small molecules, qHTS assay (AID 1346978). Further: nearly all actives have a fitted effect of over 15% in size. In a few lines: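 Caspase-3/7 induction was measured by Caspase-Glo 3/7 luminescence (30 min, room temperature) after a 17 hr compound exposure of wild-type HepG2 cells seeded at 2,000 per well and pre-incubated 5 hr.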
Test [16] in a line: Caspase-3/7 induction in CHO-K1 cells by small molecules, qHTS assay (AID 1346980). Further: nearly all actives have a fitted effect of over 15% in size. In a few lines:
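Luminescent Caspase-Glo 3/7 read (30min, room temperature) quantified apoptosis induction. Cells were wild-type CHO-K1, treated with compound for 17hr at 37 C and 5% CO2.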

Test [17] can be described thus: Caspase-3/7 induction in HepG2 cells by small molecules, qHTS cell viability counter screen (AID 1346981). Further: series mostly up to about 92 µM; nearly all actives have a fitted effect of over 30% in size. In a few lines: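 Wild-type HepG2 cells, 2,000/well, settled 5 hr at 37 C, 5% CO2 before compound addition. Viability read by CellTiter-Fluor fluorescence, reagent added after 16 hr compound exposure, then 1 hr at 37C, in the same wells as the caspase read.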

The target of test [18] is Nuclear receptor subfamily 1 group I member 2 (Homo sapiens) (UniProt O75469). Briefly: Human pregnane X receptor (PXR) small molecule agonists, qHTS assay (AID 1346982). Further: nearly all actives have a fitted effect of over 35% in size. Further: potency means the concentration at half of the fitted maximal effect. The gist of the method:
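PXR-Luc HepG2 reporter cells (CYP3A4-driven luciferase) in 5% charcoal-stripped FBS medium, plated 5 h before compound addition, then treated 24 h at 37C. Luciferase read by ONE-Glo luminescence after 30 min at room temperature.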

Test [19] in a line: Caspase-3/7 induction in CHO-K1 cells by small molecules, qHTS cell viability counter screen (AID 1346979). Further: nearly all actives have a fitted effect of over 35% in size. In a few lines: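 CellTiter-Fluor viability check, qHTS format: wild-type CHO-K1, 16hr compound treatment, 1hr reagent incubation, fluorescence read.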
For test [20], the target named is Thyrotropin-releasing hormone receptor (Homo sapiens) (UniProt P34981). Briefly: qHTS assay to identify small molecule antagonists of the thyrotropin-releasing hormone receptor (TRHR) signaling pathway (AID 1346877; active means well fitted inhibition curve with a large enough effect in the repeat runs, not every such curve was filed as active; further: series mostly up to about 51 µM). The gist of the method: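 TRHR-expressing HEK293 cells loaded with calcium dye for 2 h at 37 C; compounds pre-incubated 5 min at room temperature before TRH challenge at 1 nM final. Intracellular calcium fluorescence read kinetically for 3 min; 15 concentrations in triplicate.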

Sequence of Thyrotropin-releasing hormone receptor (Homo sapiens) (P34981 whole entry, looked up): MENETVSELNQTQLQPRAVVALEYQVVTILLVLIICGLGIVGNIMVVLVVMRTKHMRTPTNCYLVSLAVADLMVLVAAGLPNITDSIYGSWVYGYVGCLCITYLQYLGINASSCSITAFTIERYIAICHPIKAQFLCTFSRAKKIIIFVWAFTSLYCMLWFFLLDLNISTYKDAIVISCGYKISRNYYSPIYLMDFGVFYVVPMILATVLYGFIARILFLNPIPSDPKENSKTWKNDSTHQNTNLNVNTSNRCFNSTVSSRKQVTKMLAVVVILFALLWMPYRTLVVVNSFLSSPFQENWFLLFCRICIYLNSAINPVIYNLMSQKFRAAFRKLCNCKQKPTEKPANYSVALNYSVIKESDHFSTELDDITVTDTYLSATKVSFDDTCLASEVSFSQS
Sequence of Progesterone receptor (Homo sapiens) (P06401 whole entry, looked up): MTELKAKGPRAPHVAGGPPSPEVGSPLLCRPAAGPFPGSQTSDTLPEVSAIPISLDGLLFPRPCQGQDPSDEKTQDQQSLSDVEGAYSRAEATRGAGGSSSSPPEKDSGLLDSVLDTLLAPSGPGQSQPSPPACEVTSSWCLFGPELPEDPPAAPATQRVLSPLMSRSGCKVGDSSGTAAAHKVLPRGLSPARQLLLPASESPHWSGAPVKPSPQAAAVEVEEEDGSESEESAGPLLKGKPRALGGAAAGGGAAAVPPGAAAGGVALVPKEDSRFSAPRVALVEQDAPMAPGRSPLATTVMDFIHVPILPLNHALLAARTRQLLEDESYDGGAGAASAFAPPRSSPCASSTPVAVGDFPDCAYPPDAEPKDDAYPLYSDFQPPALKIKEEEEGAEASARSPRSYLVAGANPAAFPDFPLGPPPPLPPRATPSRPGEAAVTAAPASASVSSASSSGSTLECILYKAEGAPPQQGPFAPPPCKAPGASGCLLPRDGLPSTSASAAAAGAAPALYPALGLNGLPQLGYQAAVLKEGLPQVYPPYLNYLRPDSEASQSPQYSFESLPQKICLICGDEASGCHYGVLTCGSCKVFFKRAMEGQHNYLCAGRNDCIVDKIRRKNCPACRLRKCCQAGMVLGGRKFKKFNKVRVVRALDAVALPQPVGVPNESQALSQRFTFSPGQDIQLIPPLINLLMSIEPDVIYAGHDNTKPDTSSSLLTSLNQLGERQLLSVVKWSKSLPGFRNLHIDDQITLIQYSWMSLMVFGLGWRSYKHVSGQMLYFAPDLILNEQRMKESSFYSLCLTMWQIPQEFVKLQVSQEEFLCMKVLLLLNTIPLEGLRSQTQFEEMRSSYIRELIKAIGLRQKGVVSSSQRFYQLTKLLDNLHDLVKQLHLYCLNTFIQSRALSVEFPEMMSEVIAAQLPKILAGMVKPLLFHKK
Sequence of Nuclear receptor subfamily 1 group I member 2 (Homo sapiens) (O75469 whole entry, looked up): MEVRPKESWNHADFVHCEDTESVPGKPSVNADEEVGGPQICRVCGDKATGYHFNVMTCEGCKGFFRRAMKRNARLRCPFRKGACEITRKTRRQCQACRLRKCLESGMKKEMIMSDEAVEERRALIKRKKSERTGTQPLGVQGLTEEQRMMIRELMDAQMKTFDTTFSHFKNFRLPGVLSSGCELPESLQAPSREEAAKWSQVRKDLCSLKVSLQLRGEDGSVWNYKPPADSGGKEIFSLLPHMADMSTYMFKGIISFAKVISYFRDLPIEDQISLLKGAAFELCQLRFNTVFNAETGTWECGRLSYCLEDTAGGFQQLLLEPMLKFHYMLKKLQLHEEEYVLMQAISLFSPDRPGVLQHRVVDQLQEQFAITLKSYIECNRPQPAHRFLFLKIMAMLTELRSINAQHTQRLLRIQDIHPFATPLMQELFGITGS
Sequence of Estrogen receptor (Homo sapiens) (P03372 whole entry, looked up): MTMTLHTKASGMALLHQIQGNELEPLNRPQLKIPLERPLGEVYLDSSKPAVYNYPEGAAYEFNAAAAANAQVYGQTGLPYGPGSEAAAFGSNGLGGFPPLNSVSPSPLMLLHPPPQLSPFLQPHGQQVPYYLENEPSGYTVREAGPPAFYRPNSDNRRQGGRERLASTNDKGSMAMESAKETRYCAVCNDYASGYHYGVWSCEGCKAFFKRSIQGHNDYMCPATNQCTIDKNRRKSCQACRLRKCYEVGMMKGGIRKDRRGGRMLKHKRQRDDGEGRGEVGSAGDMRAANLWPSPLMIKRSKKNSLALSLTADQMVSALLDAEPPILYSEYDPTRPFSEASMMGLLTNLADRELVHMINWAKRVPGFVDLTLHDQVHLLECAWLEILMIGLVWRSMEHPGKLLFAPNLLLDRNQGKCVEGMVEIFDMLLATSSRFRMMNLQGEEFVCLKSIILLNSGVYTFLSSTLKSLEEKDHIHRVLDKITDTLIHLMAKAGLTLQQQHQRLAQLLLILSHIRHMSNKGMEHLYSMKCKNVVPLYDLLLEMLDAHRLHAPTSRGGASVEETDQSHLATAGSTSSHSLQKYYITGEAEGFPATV
Sequence of Thyrotropin receptor (Homo sapiens) (P16473 whole entry, looked up): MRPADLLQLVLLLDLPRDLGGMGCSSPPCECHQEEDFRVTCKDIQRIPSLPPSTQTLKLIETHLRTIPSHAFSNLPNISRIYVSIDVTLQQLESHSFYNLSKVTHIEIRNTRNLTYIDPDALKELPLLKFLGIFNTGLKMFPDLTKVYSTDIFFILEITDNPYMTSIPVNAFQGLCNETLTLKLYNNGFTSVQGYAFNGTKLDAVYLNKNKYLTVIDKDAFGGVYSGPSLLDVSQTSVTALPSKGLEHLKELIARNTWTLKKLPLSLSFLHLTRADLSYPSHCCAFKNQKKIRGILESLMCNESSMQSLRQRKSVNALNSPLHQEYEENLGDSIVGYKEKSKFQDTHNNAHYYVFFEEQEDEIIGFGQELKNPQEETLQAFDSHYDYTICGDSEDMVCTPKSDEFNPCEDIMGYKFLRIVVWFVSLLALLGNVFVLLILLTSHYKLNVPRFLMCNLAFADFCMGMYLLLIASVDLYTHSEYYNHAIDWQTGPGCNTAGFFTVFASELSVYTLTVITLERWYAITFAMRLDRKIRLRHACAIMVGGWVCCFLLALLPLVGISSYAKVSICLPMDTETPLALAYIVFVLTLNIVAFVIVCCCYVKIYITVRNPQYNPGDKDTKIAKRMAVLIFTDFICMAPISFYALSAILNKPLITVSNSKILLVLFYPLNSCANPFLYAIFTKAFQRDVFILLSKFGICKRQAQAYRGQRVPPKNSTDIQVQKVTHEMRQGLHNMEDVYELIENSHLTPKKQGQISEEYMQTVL

Regarding `O=C(c1ccccc1)c1ccc(Cl)cc1`, the Potency result in test [1], in [2], in test [3], in [4], in test [5] and in test [7] was “inactive” in each case. The Potency result in [8], in test [9], in test [10], in test [11], in test [13] and in [14] was “inactive” in each case. For the same molecule, the Potency result in test [15], in [16], in [17] and in [18] was “inactive” in each case. Further, the call in [6] and in [12] was inactive.

In the case of `Cc1c[nH]c(=O)[nH]c1=O`, the Potency entry in [1], in test [2], in test [3], in test [4], in test [5] and in test [7] was “inactive” each time. The Potency entry in test [8], in test [9], in test [10], in test [11], in test [13] and in test [14] was “inactive” in each case. Also, the Potency entry in test [15], in [19], in test [16], in [17] and in test [18] was “inactive” in each case. Besides, the molecule was classed as inactive in test [6] and in test [12].

For `CC(C)c1ccc2sc3ccccc3c(=O)c2c1`, the Potency result in test [1], in [3], in test [5], in test [8], in test [9] and in [10] was “inactive” in each case. Further, the Potency entry in test [11], in test [14], in test [15], in [19] and in test [16] was “inactive” each time. The Potency in test [2] was 1.37 µM (active); in [4] it was 54.5 µM (active); in test [18], 17.2 µM (active). In test [6], the molecule was called inactive.

Consider `Cc1ccc2sc3cccc(C)c3c2c1`, for which the Potency entry in test [1], in test [2], in test [3], in test [4], in test [5] and in [8] was “inactive” throughout. Also, the Potency result in test [9], in test [10], in test [11], in test [20], in test [14] and in [15] was “inactive” throughout. Moreover, the Potency entry in test [19], in test [16], in test [17] and in test [18] was “inactive” each time. Also, the result in test [6] and in [12] was inactive.

For `N#CCCOCCC#N`, the Potency entry in [1], in [2], in [3], in test [4], in test [5] and in test [8] was “inactive” in each case. Further, the Potency entry in test [9], in test [10], in test [11], in [20], in test [13] and in [14] was “inactive” each time. The Potency result in [15], in test [19], in test [16] and in test [17] was “inactive” in each case. Moreover, the result in [6] and in [12] was inactive.

On to `Brc1cc(Br)cc(Br)c1`, for which the Potency result in test [1], in [2], in [3], in test [4], in [5] and in [7] was “inactive” in each case. Moreover, the Potency entry in test [8], in test [10], in test [11], in test [20], in test [13] and in test [14] was “inactive” throughout. The Potency entry in test [19], in test [16], in test [17] and in test [18] was “inactive” each time. Moreover, the molecule was called inactive in test [6] and in [12].

For the molecule `CC/C=C(\C)C=O`, the Potency result in test [1], in test [2], in test [3], in [4], in test [5] and in test [7] was “inactive” each time. In addition, the Potency entry in test [8], in test [9], in [11], in [20], in test [14] and in [15] was “inactive” throughout. Further, the Potency result in test [19], in [16] and in [18] was “inactive” each time. Further, the outcome in test [6] and in test [12] was inactive.
